Each structure is given as a SMILES string. About 11,000 (3.5%) of roughly 310,000 compounds were called active. Inconclusive results (about 8%) are left out. This is one part of a sample in which actives are shown more often than they occur. Calls follow the shape of the dose curve; as a rule, active = well fitted inhibition curve with a large enough effect; inconclusive = small, poorly fitted or top-dose-only effect, or effect the other way; inactive = flat fitted curve, though single readings scatter.
% is scaled to controls: 0 for no effect and ±100 for the full control effect; potency is read from the fitted curve at half-maximal effect.

This assay in a line: VP16 counterscreen qHTS for inhibitors of ROR gamma transcriptional activity.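 Also: Gal4-VP16 expression switched on by copper sulfate through the metallothionein promoter; nearly all actives have a fitted effect of over 50% in size.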 As to conditions: Drosophila S2 Gal4-VP16 UAS-luciferase, luminescence, 20 h; series mostly up to 53.6 µM; activity, negative = inhibition: at the top concentration. From the text:
NIH Molecular Libraries Probe Production Network [MLPCN]
NIH Chemical Genomics Center [NCGC]
Assay Provider: Dan Littman, New York University
The retinoic acid-related orphan receptor (ROR) gamma is a transcription factor that has a central role in the differentiation of Th17 cells, a subset of T helper cells that secrete the inflammatory cytokines IL-17, IL-17F, and IL-22. Th17 cells have been implicated in graft versus host disease, autoimmune disease and asthma. ROR gamma is induced in naive T helper cells in the presence of TGF-beta combined with IL-6, IL-21, or IL-23, and thereafter directs the expression of the Th17 lineage cytokines. To identify nonspecific inhibitors, a Drosophila Schneider cell line was stably transfected with two vectors: a gene expressing a fusion of the Gal4 DNA binding domain and VP16 transactivation domain under the control of the metallothionine promoter and a Photinus luciferase reporter regulated by the Gal4 binding site enhancer, UAS. […] Small molecule inhibitors that inhibit components common to the RORgt and VP16 assays, such as the Gal4 DNA binding domain or the UAS luciferase reporter, will be active in both assays and thus scored as nonspecific.
For screening, 600 cells in 4 uL/well were dispensed into white solid 1536-well plates (Grenier) using a solenoid-based dispenser. Following transfer of 23 nL compound or DMSO vehicle by a pin tool, the plates were incubated 1 hr at ambient temperature, and 1 uL/well copper sulfate (700 uM final concentration) was added. The plates were centrifuged 15 s at 1000 RPM and incubated 20 hr at ambient temperature. After addition of 1.5 uL Photinus luciferase detection reagent, the plates were incubated 10 min at ambient temperature and then read by a ViewLux (Perkin Elmer) to detect luminescence.
Turning to `Cc1ccc(S(=O)(=O)NNC(=O)/C=C/c2cccc(F)c2)cc1`, the “activity, negative = inhibition” value was -0.326% (inactive).
Regarding `CCCn1c(C2CCCN2c2nc(-c3ccc(C)cc3)cs2)nc2cc(Cl)c(N3CCCCC3)cc21` (stereo not drawn), the “activity, negative = inhibition” value is -4.11% (inactive).
In the case of `COc1cc(NS(=O)(=O)c2ccc(NC(=S)NC(=O)c3ccccc3)cc2)nc(OC)n1`, the “activity, negative = inhibition” value was 10.4% (inactive).
On to `CCc1ccc(NC(=O)CS(=O)CC(=O)NCCCc2ccccc2)cc1` (stereo not drawn), for which the “activity, negative = inhibition” value is -1.7% (inactive).
With `CN1c2ccc([N+](=O)[O-])cc2C(C)(C)C12C=Cc1cc(C(=O)O)ccc1O2` (stereo not drawn), the “activity, negative = inhibition” value is 1.53% (inactive).
With `Cc1cc(C)nc(S/C=C/C(=O)c2ccccc2)n1`, the Potency was 3.55 µM (active).
In the case of `O=C(OC1CCOC1=O)c1ccc(-c2nc3ccccc3s2)s1` (stereo not drawn), the Potency is 1 µM (active).
On to `Cc1ccc(NC2CCCN(C(=O)CCc3cn[nH]c3)C2)cc1C` (stereo not drawn), for which the “activity, negative = inhibition” value is -6.86% (inactive).
Same read-out and setting: as for `O=C(CCNC(=O)c1ccc([N+](=O)[O-])cc1)Nc1ccccc1N1CCOCC1`, the figure is -9.76% (inactive); as for `CCOC(=O)c1c(C)[nH]c(C(=O)NCc2ccccc2OC)c1C`, -2.66% (inactive).
Still for that read-out and setting: next, `Cc1nc2cc(C(F)(F)F)ccc2n1CCNc1nc(-c2cc(Cl)c(N)c(Cl)c2)cs1`: -0.934% (inactive); `COc1ccccc1/C=C/C(=O)NC1CC2CCC1C2` (stereo not drawn): 22.3% (inactive).
`CC(C)c1ccc(NC(=O)C2CCCN(S(=O)(=O)c3cccnc3)C2)cc1` (stereo not drawn): the “activity, negative = inhibition” value was 12.4% (inactive).
For the compound `CC(=O)Nc1cccc(C(=O)OCN2C(=O)c3ccccc3C2=O)c1`, the “activity, negative = inhibition” value is -7.7% (inactive).
As to `CCn1c(O)c(N=NC2=NC(=O)CS2)c2cc(C)ccc21`, the Potency is 12.6 µM (active).
In the case of `Cc1ccc(-n2c(C)cc(/C=N\NC(=O)CC(=O)NC(C)C)c2C)cc1`, the “activity, negative = inhibition” value is -7.74% (inactive).
The same measure, in the same setting: next, `CCc1ccccc1N(CC(=O)NCC1CCCO1)C(=O)CCC(=O)Nc1nccs1` (stereo not drawn): -11.3% (inactive); `Cc1nc([N+](=O)[O-])cn1CC(=O)Nc1ccc(Cl)cc1`: -5.36% (inactive).
With `CC(C)c1ccc(N2CCN(C(=O)c3ccccc3NC(=O)/C=C(\C(=O)O)c3ccccc3)CC2)cc1`, the Potency is 1.12 µM (active).
With `Cc1ccc(/C=N/NC(=S)NC2CCCCC2)o1`, the Potency is 2 µM (active).
For the compound `COc1ccc(NS(=O)(=O)c2ccc(NC(=S)NC(=O)CC(C)C)cc2)cc1`, the “activity, negative = inhibition” value was -3.97% (inactive).
The same measure, in the same setting: next, `CCOC(=O)C1CCCN(CCSc2ccc(C)cc2)C1` (stereo not drawn): 14.5% (inactive).
In the case of `CC(=O)CCC(=O)c1ccc2ccccc2c1`, the “activity, negative = inhibition” value is -10.3% (inactive).
Regarding `CC(C)c1cc(C(=O)N/N=C/c2ccoc2)c(O)c(C(C)C)c1`, the Potency was 3.16 µM (active).
`Cc1ccc(N(C(=O)c2snc(C(N)=O)c2N)C(C(=O)NCC2CCCO2)c2c[nH]c3ccccc23)cc1` (stereo not drawn): the “activity, negative = inhibition” value was 4.57% (inactive).
For `CSc1nc2ccc(S(=O)(=O)N3CCc4ccccc43)cc2s1`, the “activity, negative = inhibition” value is -40.6% (inactive).
The same measure, in the same setting: as for `CCCOc1cccc(C(=O)Nc2ccccc2C(=O)N2CCN(C)CC2)c1`, the figure is 2.85% (inactive); as for `O=C(NCc1cccc(Cl)c1)C1CCC(=O)N(C2CC2)C1` (stereo not drawn), -5.17% (inactive).
`Nc1nonc1-n1nnc(C(=O)N/N=C/C2CCCCC2)c1-c1ccccc1`: the “activity, negative = inhibition” value is -2.79% (inactive).
On the same count and under the same terms, next, `COc1cc(C(=O)OCC(=O)NC(C)CCc2ccccc2)cc(OC)c1OC` (stereo not drawn): 3.99% (inactive).
In the case of `CC1CCN(CCCn2c(SCC(=O)NC3CCCC3)nc3ccccc3c2=O)CC1`, the “activity, negative = inhibition” value is -1.18% (inactive).
In the case of `Cn1c(N2CCOCC2)c(C=O)c2ccccc21`, the “activity, negative = inhibition” value was 8.57% (inactive).
Still for that read-out and setting: next, `CC(=O)Nc1cc(C(=O)O)ccc1S(=O)(=O)c1ccc(Cl)cc1`: 1.43% (inactive).
Take `CCOC(=O)c1c(C)[nH]c(C)c1S(=O)(=O)NCCCc1ccco1`: the “activity, negative = inhibition” value was -3.08% (inactive).
On the same count and under the same terms, next, `O=C(N/N=C/c1cccc(Br)c1)c1ccc(N2CCCC2=O)cc1`: 3.2% (inactive).
On to `O=C(NCCc1ccccc1Cl)C1CCC(=O)N(CCCc2ccccc2)C1` (stereo not drawn), for which the “activity, negative = inhibition” value is -8.62% (inactive).
With `COc1ccc(CNC(=O)C(=O)NCC2OCCN2C(=O)c2ccc(OC)cc2)cc1` (stereo not drawn), the “activity, negative = inhibition” value was -5.04% (inactive).
Same read-out and setting: next, `Cc1cc(C)n(-c2cc(Oc3ccccc3)ncn2)n1`: -2.26% (inactive).
For `O=C(N/N=C/c1cc(Cl)cc([N+](=O)[O-])c1O)C(O)(c1ccccc1)c1ccccc1`, the Potency was 0.891 µM (active).
As for `Cc1nn(CC(=O)NCc2ccccn2)c(C)c1[N+](=O)[O-]`, the “activity, negative = inhibition” value is 1.72% (inactive).
Regarding `COc1ccc(-c2csc(Nc3ccc(O)cc3)n2)cc1`, the Potency was 12.6 µM (active).
For `Cc1nonc1NC(=O)c1ccccc1Br`, the “activity, negative = inhibition” value was -14.3% (inactive).
For the compound `C=Cn1cc[n+](CC(=O)c2ccc(OC)c(OC)c2)c1`, the “activity, negative = inhibition” value was -1.6% (inactive).
For `O=C(C[n+]1cc(Br)cc2ccccc21)c1ccc(F)cc1`, the “activity, negative = inhibition” value was 16.3% (inactive).
The same measure, in the same setting: as for `Cc1ccc(NS(=O)(=O)c2ccc(C(C)(C)C)cc2)cn1`, the figure is 4.43% (inactive).
For the compound `O=C(NC(=S)Nc1ccc(Cl)cc1Cl)C1CC1`, the Potency was 5.62 µM (active).
On to `CCOc1ccc(N(C)Cc2cc(=O)oc3ccc(OC)cc23)cc1`, for which the “activity, negative = inhibition” value is -9.57% (inactive).
The same measure, in the same setting: as for `Cc1ccc2occ(/C=N/NC(=O)c3ccccc3C)c(=O)c2c1`, the figure is -18.9% (inactive); as for `Cc1nc2ccc(C(=O)O)cc2[nH]1`, -8.16% (inactive).
In the case of `Cc1cccc(C(=O)O)c1`, the “activity, negative = inhibition” value is -10% (inactive).
On the same count and under the same terms, next, `Cc1ccc(NC(=S)N(CCCN2CCC(C)CC2)Cc2ccco2)cc1`: 2.2% (inactive).
Turning to `CN(c1ccccc1)S(=O)(=O)c1ccc(Cl)c(C(=O)NCCc2c[nH]c3ccccc23)c1`, the “activity, negative = inhibition” value was -1.77% (inactive).
Same read-out and setting: next, `O=C(Oc1ccc(Br)cc1)c1cccnc1`: -1.3% (inactive).

For the origin of these results see PubChem BioAssay AID2546 (National Center for Advancing Translational Sciences (NCATS), 2010).
